Records with an inconclusive call do not appear. A call without a number means that no potency is given here. Active and inactive are the calls of the source. Calls follow the shape of the dose curve; as a rule, active = well fitted cell-killing curve with a large enough effect; inconclusive = small, poorly fitted or top-dose-only effect; inactive = flat fitted curve, though single readings scatter. Where a SMILES comes first, the peptide text is derived from it. [ ]: non-standard residue; d: D form. pGlu = O=C1CC[C@@H](C(=O)O)N1
Potency is read from the fitted curve at half-maximal effect.

The experiment is described as follows: qHTS of pediatric cancer cell lines to identify multiple opportunities for drug repurposing: Primary screen for TC32 cells (AID 1347089). Also: nearly all actives have a fitted effect of over 60% in size. The following applies: TC32 Ewing sarcoma viability, CellTiter-Glo luminescence, 48 h; series mostly up to 45.8 µM. An excerpt:
Drug repurposing or repositioning has been offered as a strategy for drug development in oncology programs. This approach has special potential for childhood cancers and other rare or orphan diseases, where the expected return on new drug development has been a disincentive to pharmaceuticals.
In this project we exploit the poly-pharmacology of drugs to discover new indications via phenotypic screening of a panel of 19 well-characterized cell lines derived from solid tumors seen in children and adolescents. The goal is to identify approved drugs with previously unrecognized anticancer properties that has the potential to reveal new mechanisms and biological processes involved in carcinogenesis or drug resistance. We employed a titration-based paradigm (quantitative high-throughput screening or qHTS), where all compounds were tested at multiple concentrations for their effect on cell viability. Concentration-response curves (CRCs) were derived directly from the primary screen, and both potency and efficacy values were used to identify compounds with robust bioactivity profiles. We screened the NIH Chemical Genomics Center (NCGC) Pharmaceutical Collection (NPC) and Mechanism Interrogation Plate (MIPE) small molecule collections of approved and investigational compounds against these cell lines; and measured metabolically active cells after 48 hours of compound treatment as a proxy for cell viability.
Assay Submitter: Nathalia J. Martinez, National Center for Advancing Translational Sciences, National Institutes of Health, Rockville, MD, USA; email: natalia.martinez@nih.gov
[1] Shen, M et al. Quantitative high-throughput phenotypic screening of pediatric cancer cell lines identifies multiple opportunities for drug repurposing. Oncotarget 2017 Dec 19;9(4):4758-4772. PMID 29435139.
The cells were obtained from University of North Carolina (UNC), Pediatric Preclinical Testing Program (PPT), and Coriell Institute (CI).
qHTS cell viability assay:
Cells were assayed in growth media at a density of 500-1,000 cells/well. Five microliters of cells were dispensed into 1,536-well, white, solid-bottom, TC-treated plates (Greiner Bio One) using a multidrop dispenser and incubated at 37 degrees C, 5% CO2, under a humidified atmosphere for 5 hours. Twenty-three nanoliters of compounds and controls (neutral control DMSO or positive control bortezomib at final concentration of 2.3 uM) were subsequently transferred by Kalypsys pintool. For primary screens, the MIPE collection was tested at 11-point dilutions (final concentrations range from 0.78 nM to 46 µM) and the NPC collection at 8-point dilutions (final concentrations range from 0.59 nM to 46 µM). Compounds tested in follow-up screens were assayed at 11-point dilutions. Cells were incubated for 48 hours, followed by addition of 3 uL of CellTiter-Glo (Promega). After a 15min incubation at room temperature, samples were analyzed for luminescence intensity using a ViewLux High-throughput CCD imager equipped with clear filters.
(In general: qHTS replaces the single test concentration by a dilution series.)
On to `CC1CC(=O)NN=C1c1ccc(NCC(C)(C)NCC(O)COc2cc(Cl)ccc2C#N)cc1` (stereo not given), for which the Potency result is “inactive”.
Under `CC(=O)Nc1ccn(C2COC(COC(=O)c3ccccc3)O2)c(=O)n1` (stereo not given) stands 1670 nM (active); under `OC(CCCN1CCCCC1)(c1ccccc1)c1ccccc1`, “inactive”.
To `COC(=O)C1=C(C)NC(C)=C(C(=O)OCCc2ccc(N3CCN(C(c4ccccc4)c4ccccc4)CC3)cc2)C1c1cccc([N+](=O)[O-])c1` (stereo not given) belongs “inactive”; to `CCC(=O)O[C@]1(C(=O)COC)[C@@H](C)C[C@H]2[C@@H]3CCC4=CC(=O)C=C[C@]4(C)C3(F)[C@@H](O)C[C@@]21C` (stereo not given in full), “inactive”; to `C[C@@H]1C[C@H]2[C@@H]3CCC4=CC(=O)C=C[C@]4(C)[C@@]3(F)[C@@H](O)C[C@]2(C)[C@@]1(O)C(=O)COC(=O)c1ccncc1`, “inactive”.
Under `CCNC(=O)[C@@H]1CCCN1C(=O)[C@H](CCCN=C(N)N)NC(=O)[C@H](CC(C)C)NC(=O)CNC(=O)[C@H](Cc1ccc(O)cc1)NC(=O)[C@H](CO)NC(=O)[C@H](Cc1c[nH]c2ccccc12)NC(=O)[C@H](Cc1cnc[nH]1)NC(=O)[C@@H]1CCC(=O)N1` ([pGlu]HWSYGLRP-NHEt) stands “inactive”; under `CN1CCCN(C(c2ccccc2)c2ccc(Cl)cc2)CC1` (stereo not given), “inactive”.
With `CO[C@@H]1[C@@H](O[C@@H]2O[C@H](C)[C@@H](O[C@H]3C[C@@](C)(O)[C@@H](O)[C@H](C)O3)[C@H](N(C)C)[C@H]2O)[C@@H](CC=O)C[C@@H](C)[C@@H](O[C@@H]2CC[C@H](N(C)C)[C@@H](C)O2)/C=C/C=C/C[C@@H](C)OC(=O)C[C@H]1OC(C)=O`, the Potency entry was “inactive”.
To `O=C1Nc2ccccc2C1(c1ccc(O)cc1)c1ccc(O)cc1` belongs “inactive”.
Under `CCOc1ncc(F)c(=O)[nH]1` stands “inactive”.
For `C[C@@]12CCC[C@H]1[C@@H]1CC[C@H]3C[C@@H](O)CC[C@]3(C)[C@H]1CC2`, the Potency result was “inactive”.
Under `CN(C)CCOC1=Cc2ccccc2Sc2ccc(Cl)cc21` stands “inactive”; under `O=C1CCCc2c(O)cccc21`, “inactive”; under `OC1(c2ccc(Cl)cc2)CCNCC1`, “inactive”.
To `CCOC(=O)NNc1ccc(N(CC)CC(C)O)nn1` (stereo not given) belongs “inactive”; to `Cc1cc(O)c(C)c(C)c1O`, “inactive”.
For `C=C(C)C(=O)OCC(O)CO` (stereo not given), the Potency entry was “inactive”.
Under `CC(=O)O[C@H]1CC[C@@]2(C)C(=CC[C@@H]3[C@@H]2CC[C@]2(C)C(C(C)=O)=CC[C@@H]32)C1` stands “inactive”.
On to `O=C(O)C(=O)Nc1cccc(-c2nn[nH]n2)c1`, for which the Potency result is “inactive”.
`CCCC(CCC)(C(=O)OCC)C(=O)OCC`: the Potency result is “inactive”.
To `CCCc1c2oc(C(=O)O)cc(=O)c2cc2c(=O)cc(C(=O)O)n(CC)c12` belongs “inactive”; to `O=C1Cc2cc(Cl)ccc2N1`, “inactive”.
Take `O=C1[C@@H]2[C@H]3CC[C@H](C3)[C@@H]2C(=O)N1CCCCN1CCN(c2ncccn2)CC1`: the Potency entry was “inactive”.
On to `CCOC(=O)C(O)c1ccccc1` (stereo not given), for which the Potency entry was “inactive”.
With `CCOC(=O)c1ccc(NC(=O)CN2CCCCC2)cc1`, the Potency entry is “inactive”.
To `CCCC(=O)O[C@]1(C(=O)CC)CC[C@H]2[C@@H]3CCC4=CC(=O)CC[C@]4(C)[C@H]3[C@@H](O)C[C@@]21C` belongs “inactive”.
Take `CN(C)CCCOC1(Cc2ccccc2)CCCCCC1`: the Potency result is “inactive”.
Under `CC(=O)[C@@]1(O)CC[C@H]2[C@@H]3C[C@H](C)C4=CC(=O)CC[C@]4(C)[C@H]3CC[C@@]21C` stands “inactive”.
On to `CCC[C@H](N[C@@H](C)C(=O)N1[C@H](C(=O)O)C[C@@H]2CCCC[C@@H]21)C(=O)OCC`, for which the Potency result is “inactive”.
As to `CC(C(O)c1ccccc1)N(C)CCOC(c1ccccc1)c1ccccc1` (stereo not given), the Potency entry was “inactive”.
As for `CO[C@@H]1[C@@H](OC)[C@H](C)[C@@](O)(CC(=O)O)O[C@H]1[C@H](C)[C@H]1O[C@@]2(CC[C@@](C)([C@H]3CC[C@@](C)([C@@H]4O[C@@H]([C@H]5O[C@](C)(O)[C@H](C)C[C@@H]5C)C[C@@H]4OC4C[C@H](OC)[C@@H](OC)[C@H](C)O4)O3)O2)C[C@H](O)[C@H]1C` (stereo not given in full), the Potency is 1870 nM (active).
On to `Cc1ncc([N+](=O)[O-])n1C`, for which the Potency entry was “inactive”.
Take `CC(=O)OCC(=O)[C@@]1(O)[C@H](OC(C)=O)C[C@H]2[C@@H]3CCC4=CC(=O)C=C[C@]4(C)[C@@]3(F)[C@@H](O)C[C@@]21C`: the Potency entry was “inactive”.
To `CCCC(=O)Nc1ccc(O)c(C(C)=O)c1` belongs “inactive”; to `CN1CCCN=C1/C=C/c1cccs1`, “inactive”; to `CN=C(N)NC(=O)Nc1c(C)cccc1C`, “inactive”.
Under `Cc1cc(OCCOCC[N+](C)(C)Cc2ccccc2)ccc1C(C)(C)CC(C)(C)C` stands 26400 nM (active); under `c1ccc2c(c1)CCc1ccccc1N2`, “inactive”.
Turning to `CC(C)CCCC(C)NCCC(C)C` (stereo not given), the Potency entry is “inactive”.

The record behind these values is PubChem BioAssay (NCATS).
